Screening data deposited in PubChem BioAssay by National Center for Advancing Translational Sciences (NCATS).
A selection: hits, their analogues and other compounds. The true share with any hit is near 0.47%.
MmCpn inh: Inhibitors of TCP-1 ring complex (TRiC) of Methanococcus maripaludis (MmCpn): qHTS; Potency, µM (doses to about 76.9 µM), for the others: at the top dose activity, negative = inhibition, actives largely listed as inhibitors; actives 0.031% (n = 330,000); purified Mm-Cpn ATPase, ADP Transcreener TR-FRET; Chaperonin Mm-Cpn (Methanococcus maripaludis); further: potency means the concentration at half of the fitted maximal effect; on the % scale 0 is the no-effect control and ±100 the full control effect; nearly all actives have a fitted effect of over 80% in size
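Eu-cryptate anti-ADP/ADP-d2 competition gives a ratio inversely related to ADP. Enzyme at 25 nM was pre-exposed to compound for 10 min, then given 10 uM ATP for 30 min, 37°C throughout.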
Anesthetic bind: qHTS Assay for Identification of Novel General Anesthetics; Potency, µM (highest dose often 77.5 µM), for inactives: top-dose activity change, negative = displacement, usual class: inhibitors; Ferritin light chain (Equus caballus), P02791; apoferritin/1-aminoanthracene competitive binding, fluorescence; actives 0.074% (n = 350,000); further: potency means the concentration at half of the fitted maximal effect; on the % scale 0 is the no-effect control and ±100 the full control effect; nearly all actives have a fitted effect of over 20% in size
Target sequence (P02791 2-175 limits assumed): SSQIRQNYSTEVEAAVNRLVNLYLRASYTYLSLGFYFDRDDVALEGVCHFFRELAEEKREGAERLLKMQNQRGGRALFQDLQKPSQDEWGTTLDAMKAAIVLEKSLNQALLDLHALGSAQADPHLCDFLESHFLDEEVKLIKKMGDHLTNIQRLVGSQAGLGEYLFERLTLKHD
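Probe: 1-aminoanthracene (50% saturated, PBS). Protein: horse-spleen apoferritin, 10 uM. Incubation: 10 min, room temperature. Detection: 380 nm excitation, 535 nm emission. Analysis: normalized response, four-parameter Hill.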
CCT chaperon mod: High-Throughput Screening for Modulators of Cytosolic Chaperonin Activity. purified chaperonin ATPase assay, HTRF ADP detection, 30 min. activity change, % (concentration not given with the values), hits read low. actives 0.3% (n = 360,000). AID 651819, 2012; in the data active means activity change below about -30%; further: on the % scale 0 is the no-effect control and ±100 the full control effect
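Enzyme 40 or 20 nM (batch-dependent) in Tris pH 7.4/KCl/MgCl2/DTT; cpd 76 uM single point; ATP 10 uM; 30 min 37 °C; Transcreener ADP HTRF detection, 30 min RT; ratio 665/615.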
AT treatment: qHTS Assay for Identifying a Potential Treatment of Ataxia-Telangiectasia; F2112 A-T fibroblasts, KAP-1 phosphorylation AlphaLISA; neocarzinostatin DNA damage 30 min before lysis; actives 0.19% (n = 320,000); Potency, µM (titrated, usually from 57.5 µM), for inactives: at the highest dose activation, most hits filed as activators; further: potency means the concentration at half of the fitted maximal effect; % of control where 0% means no effect; nearly all actives have a fitted effect of over 45% in size
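hTERT-immortalized A-T patient fibroblasts (F2112), 500 cells/well in OPTI-MEM, 1% FBS, got compounds for 60 min, then NCS for 30 min at 37C. Lysates were then assayed for phospho-KAP-1 by AlphaLISA (anti-pKAP1 donor, anti-KAP1 acceptor beads), 6 hr at 25C.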
* marks the source's active call; other numbers are inactive results; ? = inconclusive; . = no result shown. Unless noted, the call rests on the fitted dose curve; in most records, active means well fitted curve in the direction sought with a large enough effect; inconclusive means small, poorly fitted or top-dose-only effect, or another doubt; inactive means no such curve, though single readings can be large; an effect the other way counts as inactive or inconclusive.

SMILES	MmCpn inh	Anesthetic bind	CCT chaperon mod	AT treatment
COc1ccc(CCNCc2c(C(=O)O)c(C)n(Cc3c(F)cccc3Cl)c2C)cc1OC	.	-9%	.	.
COCc1cc(C)nc2sc3c(c12)NC(c1ccc(O)cc1)N(c1ccc(C)cc1)C3=O (stereo unspecified)	.	405%	.	.
COC(=O)c1sc2ccc(C)cc2c1C(=O)OC	.	.	3	.
COc1c(F)c(F)c(C(=O)O)c(Nc2ccccc2)c1F	0%	-9%	-78*	1%
O=C1C(=C(I)I)c2ccccc2-c2ccccc21	.	.	-3	.
COc1ccc(CNCc2ccncc2)cc1OC	-3%	-1%	-65*	-5%
O=C(Cn1nc(-c2ccccc2)ccc1=O)NCc1ccc(F)cc1Cl	.	11µM*	.	.
CC1(C)C(=O)N(OCc2ccccc2)C(C)(C)C(=O)N1OCc1ccccc1	-4%	-6%	-32*	-1%
Cc1ccc(OCC(=O)N(Cc2cccs2)C2CCS(=O)(=O)C2)cc1C (stereo unspecified)	0%	-6%	-1	2.2µM*
CCCCc1cc(=O)oc2c(CN3CCCC3)c(O)c(Cl)cc12	-8%	560%	-1	22µM*
O=C(Cc1ccccc1)NCCCc1ccccc1	1%	-15%	0	1%
COc1ccc(NCc2cc(=O)oc3cc(NC(C)=O)ccc23)cc1	0%	-4%	-2	2.5µM*
COC(=O)c1c(-c2ccc(OC)cc2)sc2ccc(OC)cc12	45µM*	.	-4	13%
CCN(CC(=O)Nc1ccc(NC(C)=O)cc1)CC(=O)Nc1cccc(Cl)c1	-4%	-5%	-71*	1%
O=C(CCC(=O)c1cccs1)OCC(=O)c1ccc(Cl)s1	-1%	28µM*	-1	3%
COc1ccc(CNC(=O)Cn2ncc3c(=O)oc4ccccc4c32)c(OC)c1	.	1%	.	.
COc1ccc(C)cc1S(=O)(=O)n1c([N+](=O)[O-])cnc1C	-6%	-2%	-79*	12%
Fc1ccc(-n2nc(-c3ccccc3)c3cnc4ccccc4c32)cc1Cl	.	1%	.	.
Cc1cc(C)cc(NC(=O)Cn2c(=O)n(Cc3ccc4c(c3)OCO4)c(=O)c3oc4ccccc4c32)c1	.	-5%	.	.
CCCOc1cccc(C(=O)N/N=C/c2coc3ccccc3c2=O)c1	1%	-18%	-37*	3%
CC(=O)c1cccc(OCC(O)CNCC2COc3ccccc3O2)c1 (stereo unspecified)	3%	-1%	-1	50µM*
N=c1n(CC(=O)c2ccc([N+](=O)[O-])cc2)c2ccccc2n1Cc1ccccc1	-1%	41%	-2	6%
CCc1ccc(Nc2ccc(C(N)=O)cc2[N+](=O)[O-])cc1	0%	-23%	1	-1%
CCCCCCc1cc2cc(S(=O)(=O)c3ccc(C)cc3)c(=O)oc2cc1O	1%	-15%	-1	28µM*
O=C1Cc2ccccc2Sc2ccccc21	-9%	?	0	3%
SMILES	MmCpn inh	Anesthetic bind	CCT chaperon mod	AT treatment
O=C(CSc1ncnc2ccccc12)c1ccc2c(c1)OCCO2	20µM*	?	-2	15%
CCN(CC(=O)Nc1ccc(NC(C)=O)cc1)CC(=O)Nc1ccc(Cl)c(Cl)c1	-5%	-1%	3	7%
Cc1nc2cc(-c3ccccc3)sc2c(=O)n1N	2%	-2%	-31*	1%
O=C(CSc1nc2ccccc2s1)c1cc2ccccc2o1	.	?	-63*	.
CCOC(=O)c1[nH]c(C)c(CCC(=O)Nc2ccccc2OCC)c1C	.	11%	.	.
CCS(=O)(=O)N1Cc2ccccc2CC1C(=O)Nc1cccc(OC)c1 (stereo unspecified)	-5%	-11%	-49*	?
CSc1cccc(N2CC(C(=O)N(Cc3nnc(-c4ccccc4Cl)o3)C3CC3)CC2=O)c1 (stereo unspecified)	-3%	-1%	2	21%
O=C(NCCCN1CCOCC1)C(=O)NCC1OCCN1S(=O)(=O)c1ccc(Cl)cc1 (stereo unspecified)	.	.	-34*	.
O=C(NCCc1csc(-c2ccccc2)n1)c1c(F)cccc1F	-1%	-12%	1	4%
